Source: PubChem BioAssay (EPA / NIEHS)
Records with an inconclusive call do not appear. More than one record can exist for a structure, and the calls need not agree. The source made the active and inactive calls. The calls were made as follows, unless noted: active = hit-call score of the fitted dose curve at least 0.9, where 1 is the maximum; inconclusive = response in the unintended direction; inactive = score below 0.9.

Key:
[1] = TOX21_p53_BLA_p2_viability: Viability Assessment in the Tox21 HCT-116 p53 Agonism Beta-lactamase Assay, Phase 2 (AID 2283591);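 also: compound exposure lasted 16 h at 37 °C; actives lower the ATP signal meaning cytotoxicity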
Outline: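 HCT-116 p53-bla cells (4000/well) rested 5 h at 37C, then received compounds in DMSO (217-fold dilution) for 16 h at 37C, 5% CO2. After the CCF4 read, CellTiter-Glo was added; ATP luminescence was read after 30 min at room temperature.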

[2] = TOX21_p53_BLA_p4_viability: Viability Assessment in the Tox21 HCT-116 p53 Agonism Beta-lactamase Assay, Phase 4 (AID 2283597);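 also: hits lower the luminescence signal meaning cytotoxicity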
Outline: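 In this multiplexed secondary endpoint, HCT116 cells (4000 per well, compound at 5 h, 16 h treatment) received CellTiter-Glo after the beta-lactamase read. Luminescence after 30 min RT reflects ATP, and falling signal marks cytotoxicity.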

[3] = target: Cellular tumor antigen p53 (Homo sapiens) (UniProt P04637); experiment: TOX21_p53_BLA_p4_ratio: Tox21 HCT-116 p53 Agonism Beta-lactamase Assay, Ratio, Phase 4 (AID 2283601)
Outline: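 HCT116 cells carrying an inducible beta-lactamase reporter were plated at 4000 cells/well, rested 5 h, then exposed to compounds in DMSO (217-fold dilution) for 16 h at 37C. CCF4-AM substrate was loaded 2 h at room temperature; 460/530 nm emission ratio scored gain-of-signal versus DMSO.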

[4] = TOX21_p53_BLA_p5_viability: Viability Assessment in the Tox21 HCT-116 p53 Agonism Beta-lactamase Assay, Phase 5 (AID 2283600)
Outline: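 Here cell health was gauged by ATP levels in wells holding 4000 cells, each treated 16 h with DMSO-delivered compounds at 217-fold dilution; reduced luminescence marked toxicity.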

[5] = target: Cellular tumor antigen p53 (Homo sapiens) (UniProt P04637); experiment: TOX21_p53_BLA_p5_ratio: Tox21 HCT-116 p53 Agonism Beta-lactamase Assay, Ratio, Phase 5 (AID 2283599)
Outline: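 HCT-116 cells carrying a p53-inducible beta-lactamase reporter were seeded at 4000 cells/well and dosed after 5 h with compound in DMSO (217-fold dilution). After 16 h at 37C, CCF4-AM substrate was added for 2 h, and the 460/530 nm emission ratio was scored as gain-of-signal versus DMSO.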

[6] = CCTE_Harrill_HTTr_Viability_MCF7: CCTE's 6-hour Cell Viability Assessment for the High-Throughput Transcriptomics (HTTr) Platform, in MCF-7 cells cultured in DMEM + 10% fetal bovine serum, Harrill Lab (AID 2284010; active = hit-call score of the fitted dose curve at least 0.9, where 1 is the maximum; inactive = score below 0.9)
Outline: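 PI exclusion, high-content imaging; 8-pt dilution series, 6 h exposure; bidirectional fit vs DMSO (neg. ctrl/baseline); gain of signal = loss of membrane integrity.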

[7] = CCTE_Harrill_HTTr_Apoptosis_MCF7: CCTE's 6-hour Apoptosis Assessment for the High-Throughput Transcriptomics (HTTr) Platform, in MCF-7 cells cultured in DMEM + 10% fetal bovine serum, Harrill Lab (AID 2284011; active = hit-call score of the fitted dose curve at least 0.9, where 1 is the maximum; inactive = score below 0.9)
Outline: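 Apoptosis in MCF-7 cells grown in DMEM with 10% fetal bovine serum was scored after a six hour exposure by high content imaging of caspase-3/7 activation (CellEvent Caspase 3/7 Green), with DMSO serving as negative control and baseline.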

[8] = CCTE_Harrill_HTTr_CellCount_MCF7: CCTE's Cell Proliferation Assessment for the High-Throughput Transcriptomics (HTTr) Platform, Harrill Lab (AID 2284012);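 also: count of Hoechst-stained nuclei per well by high-content imaging in MCF-7 cells; cells exposed to compound for six hours; intended direction is loss of nuclei count meaning fewer cells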
Outline: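 Readout: Hoechst nuclear count by high-content imaging. MCF-7, 8-point dilution series, 6 h exposure. Bidirectional fit vs DMSO baseline.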

[9] = target: Cellular tumor antigen p53 (Homo sapiens) (UniProt P04637); experiment: TOX21_p53_BLA_p2_ratio: Tox21 HCT-116 p53 Agonism Beta-lactamase Assay, Ratio, Phase 2 (AID 2283592)
Outline: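 DMSO-normalized, positive-direction endpoint derived from the 460 nm/530 nm FRET ratio in HCT116 p53 beta-lactamase reporter cells exposed 16 h at 37C and loaded with CCF4-AM for 2 h.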

[10] = TOX21_p53_BLA_p3_viability: Viability Assessment in the Tox21 HCT-116 p53 Agonism Beta-lactamase Assay, Phase 3 (AID 2283593);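 also: cells exposed to compound for 16 h before reading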
Outline: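 HCT-116 cells (4000/well) rested 5 h at 37C, then got DMSO compounds by pin tool (217-fold dilution) for 16 h at 37C, 5% CO2. After the bla read, CellTiter-Glo was added and luminescence read at 30 min, room temperature.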

[11] = target: Cellular tumor antigen p53 (Homo sapiens) (UniProt P04637); experiment: TOX21_p53_BLA_p3_ratio: Tox21 HCT-116 p53 Agonism Beta-lactamase Assay, Ratio, Phase 3 (AID 2283596)
Outline: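 Cells were seeded at 4000/well, rested 5 h at 37C, then dosed with DMSO compound solutions (217-fold dilution) for 16 h. CCF4-AM substrate was loaded for 2 h at room temperature, and the 460/530 nm emission ratio was fitted for gain of signal versus DMSO.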

Cellular tumor antigen p53 (Homo sapiens), sequence (P04637 whole entry, looked up): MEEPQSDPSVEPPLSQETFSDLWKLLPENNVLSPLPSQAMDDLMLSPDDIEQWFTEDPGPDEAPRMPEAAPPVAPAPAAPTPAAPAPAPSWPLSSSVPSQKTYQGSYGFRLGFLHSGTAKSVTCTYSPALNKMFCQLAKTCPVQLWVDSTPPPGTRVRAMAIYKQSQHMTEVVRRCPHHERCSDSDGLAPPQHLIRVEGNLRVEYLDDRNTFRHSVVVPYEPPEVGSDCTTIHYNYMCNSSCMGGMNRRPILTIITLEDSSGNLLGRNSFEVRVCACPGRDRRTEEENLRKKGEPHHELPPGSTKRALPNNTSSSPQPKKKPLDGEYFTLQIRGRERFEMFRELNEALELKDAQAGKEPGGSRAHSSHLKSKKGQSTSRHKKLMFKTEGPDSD

O=C1NC2CCCCN2C12CCN(CCCN1c3ccccc3CCc3ccc(Cl)cc31)CC2 (stereo not given)
AC50 [1]: 37.5 µM (active)
AC50 [2]: 43 µM (active)
outcome [3]: inactive

O=C(O)c1ccc(CO)o1
outcome [1]: inactive
outcome [2]: inactive
outcome [4]: inactive
outcome [3]: inactive

O=C1c2ccccc2CN2C(=O)c3ccccc3CN12
outcome [1]: inactive
outcome [2]: inactive
outcome [5]: inactive
outcome [3]: inactive

O=P(O)(O)C(O)(Cc1cnc2ccccn12)P(=O)(O)O
outcome [1]: inactive
outcome [5]: inactive

O=C(CN1CCN(Cc2ccc3c(c2)OCO3)CC1)N1c2ccccc2Sc2ccccc21
outcome [1]: inactive
outcome [2]: inactive
outcome [5]: inactive
outcome [4]: inactive
outcome [3]: inactive

COc1ccccc1OCCNCC(O)COc1cccc2[nH]c3ccccc3c12 (stereo not given)
outcome [1]: inactive
AC50 [2]: 36.8 µM (active)
outcome [5]: inactive
outcome [4]: inactive
AC50 [3]: 41.9 µM (active)

CC(=O)Nc1cccc(C)c1
outcome [1]: inactive
outcome [2]: inactive
outcome [4]: inactive
outcome [3]: inactive

Cc1ncc(CO)c(CN)c1O
outcome [1]: inactive
outcome [2]: inactive
outcome [5]: inactive
outcome [4]: inactive
outcome [3]: inactive

CC(=O)CC(c1ccc([N+](=O)[O-])cc1)c1c(O)c2ccccc2oc1=O (stereo not given)
outcome [1]: inactive
outcome [2]: inactive
outcome [5]: inactive
outcome [3]: inactive

C[N+](C)(C)CC[N+]1(C)Cc2c(Cl)c(Cl)c(Cl)c(Cl)c2C1
outcome [1]: inactive
outcome [2]: inactive
outcome [5]: inactive
outcome [4]: inactive
outcome [3]: inactive

c1ccc(COCc2ccccc2)cc1
outcome [1]: inactive
outcome [2]: inactive
outcome [5]: inactive
outcome [3]: inactive

NC(=S)Nc1cccc2ccccc12
outcome [1]: inactive
outcome [2]: inactive
outcome [5]: inactive
outcome [3]: inactive

Nc1nc2c(ncn2CCC(CO)CO)c(=O)[nH]1
outcome [1]: inactive
outcome [2]: inactive
outcome [4]: inactive

Cc1cccc(Nc2ccncc2S(=O)(=O)NC(=O)NC(C)C)c1
outcome [1]: inactive
outcome [2]: inactive
outcome [5]: inactive
outcome [4]: inactive
outcome [3]: inactive

C[C@]12CCC(=O)C=C1CC[C@@H]1[C@@H]2[C@@H](O)C[C@@]2(C)[C@H]1CC[C@]2(O)C(=O)COC(=O)CCC(=O)O
outcome [1]: inactive
outcome [2]: inactive
outcome [4]: inactive
outcome [3]: inactive

CCC(C)(C)C(=O)O
outcome [1]: inactive
outcome [2]: inactive
outcome [4]: inactive
outcome [3]: inactive

Nc1c(NC/C=C\COc2cc(CN3CCCCC3)ccn2)c(=O)c1=O
outcome [1]: inactive
outcome [5]: inactive

CS(=O)(=O)c1ccc([C@@H](O)[C@@H](CF)NC(=O)C(Cl)Cl)cc1
outcome [1]: inactive
outcome [5]: inactive

Cc1ccc(C(C)NC(=O)[C@@H](NC(=O)OC(C)C)C(C)C)cc1 (stereo not given in full)
outcome [1]: inactive
outcome [2]: inactive
outcome [5]: inactive
outcome [4]: inactive
outcome [3]: inactive
outcome [6]: inactive
outcome [7]: inactive
outcome [8]: inactive

NS(=O)(=O)c1cc2c(cc1Cl)NC(CSCc1ccccc1)=NS2(=O)=O
outcome [1]: inactive
outcome [5]: inactive

Nc1ccc2c3c(cccc13)-c1ccccc1-2
outcome [1]: inactive
outcome [2]: inactive
outcome [4]: inactive

O=C1c2ccccc2C(=O)c2cc(Cl)ccc21
outcome [1]: inactive
outcome [2]: inactive
outcome [4]: inactive

CCOC(=O)NCCC[Si](OCC)(OCC)OCC
outcome [1]: inactive
outcome [2]: inactive
outcome [4]: inactive

O=C1c2c(O)cccc2C([C@@H]2O[C@H](CO)[C@@H](O)[C@H](O)[C@H]2O)c2cc(CO)cc(O)c21 (stereo not given in full)
outcome [1]: inactive
outcome [2]: inactive
outcome [5]: inactive
outcome [4]: inactive
outcome [3]: inactive

NC(=O)c1ccncc1
outcome [1]: inactive
outcome [2]: inactive
outcome [5]: inactive
outcome [3]: inactive

O=C(Cl)c1cc(Cl)cc(Cl)c1
outcome [9]: inactive
outcome [10]: inactive
outcome [11]: inactive
outcome [2]: inactive
outcome [5]: inactive
outcome [4]: inactive

CC1=C(C=O)C(C)(C)CC=C1
outcome [9]: inactive
outcome [10]: inactive
outcome [11]: inactive
outcome [2]: inactive
outcome [5]: inactive

COc1ccc2cc(CCC(C)=O)ccc2c1
outcome [9]: inactive
outcome [10]: inactive
outcome [11]: inactive
outcome [2]: inactive
outcome [5]: inactive
outcome [4]: inactive

CCC[C@@H]1C[C@@H](C(=O)N[C@@H]([C@H]2O[C@H](SC)[C@H](OP(=O)(O)O)[C@@H](O)[C@H]2O)[C@H](C)Cl)N(C)C1
outcome [9]: inactive
outcome [10]: inactive
outcome [11]: inactive
outcome [2]: inactive
outcome [5]: inactive
outcome [4]: inactive

CCN1CC(CCN2CCOCC2)C(c2ccccc2)(c2ccccc2)C1=O (stereo not given)
outcome [9]: inactive
outcome [10]: inactive
outcome [11]: inactive
outcome [2]: inactive
outcome [5]: inactive

NCCc1ccc(O)c(O)c1
outcome [9]: inactive
outcome [10]: inactive
outcome [11]: inactive
outcome [2]: inactive
outcome [5]: inactive
outcome [4]: inactive

Cn1cnc2c(F)c(Nc3ccc(Br)cc3Cl)c(C(=O)NOCCO)cc21
outcome [9]: inactive
outcome [10]: inactive
outcome [11]: inactive
outcome [2]: inactive
outcome [5]: inactive
outcome [4]: inactive
outcome [3]: inactive

CC(=O)N(CC(O)CO)c1c(I)c(C(=O)NCC(O)CO)c(I)c(C(=O)NCC(O)CO)c1I (stereo not given)
outcome [9]: inactive
outcome [10]: inactive
outcome [11]: inactive
outcome [2]: inactive

Cc1cn([C@H]2C[C@H](O)[C@@H](CO)O2)c(=O)[nH]c1=O
outcome [9]: inactive
outcome [10]: inactive
outcome [11]: inactive
outcome [2]: inactive
outcome [5]: inactive
outcome [4]: inactive
outcome [3]: inactive

C=Cc1ccc(S(=O)(=O)O)cc1
outcome [9]: inactive
outcome [10]: inactive
outcome [11]: inactive
AC50 [2]: 46.1 µM (active)
outcome [2]: inactive
outcome [5]: inactive
outcome [4]: inactive
outcome [3]: inactive

c1ccc2sc(SN3CCOCC3)nc2c1
outcome [9]: inactive
outcome [10]: inactive
outcome [11]: inactive
outcome [2]: inactive
outcome [5]: inactive
outcome [4]: inactive
outcome [3]: inactive

NC(=O)c1cccc([N+](=O)[O-])c1
outcome [9]: inactive
outcome [10]: inactive
outcome [11]: inactive
outcome [2]: inactive
outcome [5]: inactive
outcome [4]: inactive
